Results on seven compounds are retold here after PubChem BioAssay (NCATS).

Test [1] concerns the target Lysosomal acid glucosylceramidase (Homo sapiens) (UniProt P04062). Kind of test: Glucocerebrosidase-p2 (AID 348; in the data active = potency below about 10 µM; note: potency is the fitted concentration of half-maximal effect). Conditions: purified GBA, blue fluorogenic substrate, 40 min. The method in brief: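 Normal human glucocerebrosidase (0.2 nM) with blue fluorogenic substrate (80 uM final) in citrate/phosphate pH 5.9 with 10mM sodium taurocholate, 0.01% tween-20; 40 min RT, NaOH/glycine stop; fluorescence Ex 365/Em 440; AC50 from a titration from 0.6 nM upwards.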

Test [2] is described as follows: AP1 Signaling Pathway (AID 357).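 Note: ME-180 reporter cells stimulated with EGF at its EC50 level; % is set by controls: 0 for no effect and ±100 for the full control effect.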 The settings on record: ME-180 AP-1-bla reporter, EGF-induced, beta-lactamase ratio, 5 h; at 7.69 µM (top of the series) unless noted. The method in brief: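 A ratiometric CCF4 readout (405 nm excitation; 460 and 530 nm emission) quantified AP-1-driven beta-lactamase in ME-180 cells after 5 h with compound and EC50 EGF; AC50 values were derived for activators and inhibitors.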

Test [3] can be described thus: NFAT Signaling Pathway (AID 444).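 Note: carbachol stimulus at about its EC50 of 1 µM final; % is set by controls: 0 for no effect and ±100 for the full control effect.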 The settings on record: Jurkat NFAT-bla M1, carbachol, beta-lactamase ratio, 5 h; at 7.69 µM (top of the series) unless noted. Put shortly: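 Jurkat cells with NFAT-driven β-lactamase reporter and co-expressed M1 receptor, stimulated with carbachol (final 1 uM, ~EC50), compound titration, 5 h at 37 °C. CCF4 loaded 1 h at RT; 460/530 nm ratio gave %activity and AC50.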

For test [4], the target named is Glucocorticoid receptor (Homo sapiens) (UniProt P04150). Kind of test: GR-GFP Redistribution (AID 450;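 active = compounds whose dose series gives a full or clear partial fitted curve of increased nuclear translocation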; note: potency is the fitted concentration of half-maximal effect). Conditions: U2OS GR-GFP nuclear translocation, laser cytometry, 2 h.
Test [5] has the same target. Kind of test: GR-EFC Redistribution (AID 451; calls by dose curve; note: potency is the fitted concentration of half-maximal effect). The settings on record: CHO-K1 GR-EFC translocation, beta-gal luminescence, 2 h. Put shortly:
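CHO-K1 cells expressing nuclear EA and GR-ED fragments of b-gal; compounds titrated up to 46 uM final, 2 h at 37 C. GR nuclear translocation read as complemented b-gal luminescence after 1 h RT detection.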

Test [6] concerns the target Mitogen-activated protein kinase 10 (Mus musculus) (UniProt Q61831). Kind of test: JNK3 AlphaScreen Assay (AID 530).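 Note: kinase came from lysate of stimulated human HepG2 cells; signal reports phosphorylation of biotinylated GST-cJun 1-79 at Ser73 with 10 µM ATP; % is set by controls: 0 for no effect and ±100 for the full control effect.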 Put shortly:
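Activity was read by AlphaScreen after JNK3-containing HepG2 lysate (cytokine pre-activated) phosphorylated biotinylated GST-cJun with 10 uM ATP at room temperature. Phospho-Ser73 cJun antibody with Protein-A acceptor beads provided detection.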

The target of test [7] is 3',5'-cyclic-AMP phosphodiesterase 4B (Homo sapiens) (UniProt Q07343). Kind of test: qHTS Assay for Inhibitors of PDE-IV (AID 607; active = well fitted activation curve with a large enough effect in the main read-out, with a control signal flat, not every such curve was filed as active; note: % of control where 0% means no effect). The method in brief:
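HEK293 ACTOne cells with CNG channel (1000/well), endogenous PDE4; membrane potential dye, compounds up to 22.9 uM final. Fluorescence Ex 535/Em 590; RO 20-1724 (100 uM final) as reference.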

Test [8] can be described thus: qHTS Assay for Identification of Small Molecule Agonists for Hypoxia Response Element Signaling Pathway (AID 914; active = well fitted activation curve with a large enough effect in the signal ratio, with a control signal flat, not every such curve was filed as active; the % refers to the signal ratio; note: potency is the fitted concentration of half-maximal effect). The settings on record: ME-180 HRE-bla reporter, beta-lactamase ratio, CoCl2, 17 h; activation: stronger effect = higher value. Put shortly: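 qHTS titration; ME-180 HRE-bla cells; EC50 CoCl2 co-treatment, 17 h at 37 degrees Celsius; CCF4 dye, ex 405nm, em 460nm and 530nm; %Activity from ratio; AC50.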

Test [9] is described as follows: qHTS Assay for Lipid Storage Modulators (AID 1519; calls by dose curve). Conditions: Drosophila S3 cells, BODIPY lipid droplet/cell ratio, laser cytometry, cells loaded with oleic acid; for activity change, negative = inhibition: at 57.5 µM (top of the series). Put shortly:
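Cells seeded at 5,000 per well were treated with compounds over a concentration series and loaded with oleic acid (400 uM, as added). Lipid droplet fluorescence (488 nm excitation, 500-530 nm channel) was read by laser-scanning cytometry and normalized to 20 uM Triacsin C.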

For test [10], the target named is Dual specificity protein kinase CLK4 (Homo sapiens) (UniProt Q9HAZ1). Kind of test: qHTS Assay for Inhibitors of CDC-like Kinase 4 (Kinase-Glo Assay) (AID 1770; active = well fitted curve in the direction sought with a large enough effect; an effect the other way counts as inactive or inconclusive; note: nearly all actives have a fitted effect of over 65% in size; note: potency is the fitted concentration of half-maximal effect). The method in brief: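 Substrate mix (RS peptide 100 uM, ATP 1 uM) dispensed, compound pinned in, then Clk4 added to 25 nM final. Incubated 4.5 h at RT; Kinase-Glo reagent added, luminescence read after 5 min.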

Test [11] shares this target. Kind of test: qHTS Assay for Inhibitors of CDC-like Kinase 4 (ADP-FP Assay) (AID 1795; active = well fitted curve in the direction sought with a large enough effect; an effect the other way counts as inactive or inconclusive;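 note: recombinant human CLK4 phosphorylating RS repeat peptide at 1 µM ATP; % is set by controls: 0 for no effect and ±100 for the full control effect; nearly all actives have a fitted effect of over 60% in size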). The method in brief:
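Clk4 6.25 nM; RS peptide 100 uM; ATP 1 uM; 25 mM Tris pH 7.5, 10 mM MgCl2; 1 h reaction. ADP detected via antibody/orange tracer FP displacement; TG003 positive control.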

For test [12], the target named is Ubiquitin carboxyl-terminal hydrolase 1 (Homo sapiens) (UniProt O94782). Kind of test: Inhibitors of USP1/UAF1: Pilot qHTS (AID 504865; active = well fitted curve in the direction sought with a large enough effect; an effect the other way counts as inactive or inconclusive; note: nearly all actives have a fitted effect of over 35% in size; note: potency is the fitted concentration of half-maximal effect). The method in brief: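 In 50mM HEPES pH 7.8 containing 0.5mM EDTA, 1mM TCEP, 0.1 mg/ml BSA and 0.01% Tween-20, 1nM USP1/UAF1 is exposed to compound for 15 min, then Ub-Rho (150nM final) is added and fluorescence is read over time.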

The nature of test [13]: Primary qHTS for small molecule stabilizers of the endoplasmic reticulum resident proteome: Secreted ER Calcium Modulated Protein (SERCaMP) assay (AID 1508630; active = well fitted curve in the direction sought with a large enough effect; an effect the other way counts as inactive or inconclusive; note: % is set by controls: 0 for no effect and ±100 for the full control effect). Put shortly: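 The SH-SY5Y reporter protocol was run at 3 concentrations up to 38.3 uM (primary) or 11 concentrations (follow-up): 16 h compound, 100 nM thapsigargin for 4 h, then extracellular luciferase luminescence.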

The nature of test [14]: Stat Signaling Pathway (AID 446). The settings on record: ME-180 (cervical carcinoma) SIE beta-lactamase reporter, IL-6 stimulated, 5 h; at 7.69 µM (top of the series) unless noted. The method in brief: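 Normalization used AC90 stimulation (300 pM IL-6) and AC90 inhibition (125 nM pan-JAK inhibitor at 40 pM IL-6). The underlying signal is SIE-driven beta-lactamase in ME-180 cells after 5 h IL-6 exposure with compound.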

For test [15], the target named is Cytochrome P450 1A2 (Homo sapiens) (UniProt P05177). Kind of test: p450-cyp1a2 (AID 410; calls by dose curve; note: potency is the fitted concentration of half-maximal effect). Put shortly: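 O-Demethylation of luciferin 6' methyl ether by human CYP1A2 is monitored as luciferase luminescence. Substrate sits at Km (100uM); enzyme is 20nM. Values are scaled to 57 uM furafylline as maximal inhibition.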
The target in test [16] is Cytochrome P450 3A4 (Homo sapiens) (UniProt P08684). Kind of test: qHTS Assay for Activators of Cytochrome P450 3A4 (AID 885; active = well fitted curve in the direction sought with a large enough effect; an effect the other way counts as inactive or inconclusive; note: nearly all actives have a fitted effect of over 65% in size). The method in brief: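 Human CYP3A4 dealkylates Luciferin-PPXE to luciferin, which luciferase detection converts to light. Substrate was at its KM (25uM), buffer 200mM KPO4, reaction 60 min at RT.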
Test [17] shares this target. Kind of test: qHTS Assay for Inhibitors and Substrates of Cytochrome P450 3A4 (AID 884; active = well fitted curve in the direction sought with a large enough effect; an effect the other way counts as inactive or inconclusive; note: potency is the fitted concentration of half-maximal effect; nearly all actives have a fitted effect of over 50% in size). Put shortly: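 Luminescent readout of luciferin produced by CYP3A4 (20 nM) dealkylation of Luciferin-PPXE, 25 uM (its KM). NADPH-driven reaction ran 60 min at RT after 10 min compound preincubation; data scaled to 57 uM ketoconazole as 100% inhibition.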
Setting [18] is: measured here: cell count channel max response.
Setting [19] is: measured here: lipid channel max response.

Records with an inconclusive call do not appear. Active and inactive are the calls of the source. Unless noted, calls come from the whole dose curve; as a rule, active = well fitted curve in either direction with a large enough effect (not every such curve was filed as active); inconclusive = small, poorly fitted or top-dose-only effect, or another doubt; inactive = flat fitted curve, though single readings scatter.

Sequence of 3',5'-cyclic-AMP phosphodiesterase 4B (Homo sapiens) (Q07343 whole entry, looked up): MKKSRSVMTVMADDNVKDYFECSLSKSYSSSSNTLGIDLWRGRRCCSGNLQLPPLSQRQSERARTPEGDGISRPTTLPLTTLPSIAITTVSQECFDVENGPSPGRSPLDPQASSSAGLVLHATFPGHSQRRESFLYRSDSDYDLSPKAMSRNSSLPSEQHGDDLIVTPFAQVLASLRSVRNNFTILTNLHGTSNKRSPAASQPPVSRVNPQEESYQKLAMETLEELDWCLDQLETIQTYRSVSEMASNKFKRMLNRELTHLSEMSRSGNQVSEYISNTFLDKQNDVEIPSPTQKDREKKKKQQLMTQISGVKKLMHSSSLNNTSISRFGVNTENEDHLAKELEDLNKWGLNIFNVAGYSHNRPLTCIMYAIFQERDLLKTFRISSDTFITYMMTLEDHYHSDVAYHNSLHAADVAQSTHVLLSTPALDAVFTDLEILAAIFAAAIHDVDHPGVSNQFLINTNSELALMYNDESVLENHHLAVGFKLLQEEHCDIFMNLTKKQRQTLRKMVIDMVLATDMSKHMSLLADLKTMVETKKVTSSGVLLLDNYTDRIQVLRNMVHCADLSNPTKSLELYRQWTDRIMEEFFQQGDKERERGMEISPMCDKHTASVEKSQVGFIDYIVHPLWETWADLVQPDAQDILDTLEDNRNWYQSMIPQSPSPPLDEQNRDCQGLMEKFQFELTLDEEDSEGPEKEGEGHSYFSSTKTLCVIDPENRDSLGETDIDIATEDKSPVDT
Sequence of Cytochrome P450 1A2 (Homo sapiens) (P05177 whole entry, looked up): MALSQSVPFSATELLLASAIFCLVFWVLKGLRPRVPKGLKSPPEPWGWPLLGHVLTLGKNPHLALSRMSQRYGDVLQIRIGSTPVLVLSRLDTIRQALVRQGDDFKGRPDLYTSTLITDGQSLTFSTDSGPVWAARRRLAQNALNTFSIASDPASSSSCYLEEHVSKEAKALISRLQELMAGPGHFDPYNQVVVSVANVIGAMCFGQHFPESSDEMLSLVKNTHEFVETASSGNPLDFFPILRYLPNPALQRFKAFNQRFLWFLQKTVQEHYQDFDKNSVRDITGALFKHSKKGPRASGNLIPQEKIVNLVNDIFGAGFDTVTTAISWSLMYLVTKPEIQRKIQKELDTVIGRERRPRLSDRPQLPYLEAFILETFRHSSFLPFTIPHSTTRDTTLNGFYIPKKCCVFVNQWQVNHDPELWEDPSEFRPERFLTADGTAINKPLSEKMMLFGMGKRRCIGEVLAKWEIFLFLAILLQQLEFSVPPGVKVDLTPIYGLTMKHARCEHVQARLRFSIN
Sequence of Dual specificity protein kinase CLK4 (Homo sapiens) (Q9HAZ1 whole entry, looked up): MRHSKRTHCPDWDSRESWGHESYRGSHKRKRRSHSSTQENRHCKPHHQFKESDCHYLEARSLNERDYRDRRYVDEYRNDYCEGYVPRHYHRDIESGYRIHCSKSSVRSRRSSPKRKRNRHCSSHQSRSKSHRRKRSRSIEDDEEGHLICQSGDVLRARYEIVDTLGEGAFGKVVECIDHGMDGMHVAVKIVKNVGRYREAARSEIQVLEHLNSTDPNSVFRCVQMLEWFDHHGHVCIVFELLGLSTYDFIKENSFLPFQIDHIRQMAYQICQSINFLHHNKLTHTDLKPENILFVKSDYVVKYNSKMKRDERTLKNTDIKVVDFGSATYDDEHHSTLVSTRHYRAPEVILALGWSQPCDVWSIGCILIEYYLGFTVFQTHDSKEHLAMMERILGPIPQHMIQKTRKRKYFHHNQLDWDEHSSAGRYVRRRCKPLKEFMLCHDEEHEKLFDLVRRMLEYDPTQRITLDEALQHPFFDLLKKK
Sequence of Glucocorticoid receptor (Homo sapiens) (P04150 whole entry, looked up): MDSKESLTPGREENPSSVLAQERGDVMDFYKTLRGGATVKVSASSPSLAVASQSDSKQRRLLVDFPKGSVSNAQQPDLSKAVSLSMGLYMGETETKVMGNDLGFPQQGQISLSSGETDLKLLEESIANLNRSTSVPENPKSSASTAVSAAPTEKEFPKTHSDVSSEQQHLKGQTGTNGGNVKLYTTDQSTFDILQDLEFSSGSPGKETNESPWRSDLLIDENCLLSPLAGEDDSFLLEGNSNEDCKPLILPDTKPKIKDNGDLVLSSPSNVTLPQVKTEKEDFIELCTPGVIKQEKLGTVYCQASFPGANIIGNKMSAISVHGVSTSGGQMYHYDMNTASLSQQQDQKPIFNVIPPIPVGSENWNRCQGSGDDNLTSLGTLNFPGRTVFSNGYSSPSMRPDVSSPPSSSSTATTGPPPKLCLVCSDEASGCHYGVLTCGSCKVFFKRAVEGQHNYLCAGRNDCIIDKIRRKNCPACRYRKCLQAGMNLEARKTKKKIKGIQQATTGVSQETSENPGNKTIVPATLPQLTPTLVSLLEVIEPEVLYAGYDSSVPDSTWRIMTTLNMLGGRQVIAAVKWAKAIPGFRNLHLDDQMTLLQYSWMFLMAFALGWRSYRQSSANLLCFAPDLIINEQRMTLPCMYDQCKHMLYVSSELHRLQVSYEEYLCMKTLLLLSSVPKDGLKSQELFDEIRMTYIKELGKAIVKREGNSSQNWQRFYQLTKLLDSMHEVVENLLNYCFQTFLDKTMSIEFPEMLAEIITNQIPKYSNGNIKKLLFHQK
Sequence of Lysosomal acid glucosylceramidase (Homo sapiens) (P04062 whole entry, looked up): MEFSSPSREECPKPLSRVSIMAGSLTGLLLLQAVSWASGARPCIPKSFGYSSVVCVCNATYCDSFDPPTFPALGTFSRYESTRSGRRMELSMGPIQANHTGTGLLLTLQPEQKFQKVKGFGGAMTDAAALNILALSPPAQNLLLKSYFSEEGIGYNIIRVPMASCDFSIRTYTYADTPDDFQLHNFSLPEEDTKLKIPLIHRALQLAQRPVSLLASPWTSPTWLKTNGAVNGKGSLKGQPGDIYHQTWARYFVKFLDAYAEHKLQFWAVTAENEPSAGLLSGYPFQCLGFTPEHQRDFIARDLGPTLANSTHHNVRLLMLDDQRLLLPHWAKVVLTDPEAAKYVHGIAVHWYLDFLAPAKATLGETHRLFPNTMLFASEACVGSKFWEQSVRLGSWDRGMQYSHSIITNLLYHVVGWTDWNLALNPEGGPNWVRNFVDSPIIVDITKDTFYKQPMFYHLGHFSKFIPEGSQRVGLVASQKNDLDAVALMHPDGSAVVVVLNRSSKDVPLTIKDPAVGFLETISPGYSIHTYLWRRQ
Sequence of Cytochrome P450 3A4 (Homo sapiens) (P08684 whole entry, looked up): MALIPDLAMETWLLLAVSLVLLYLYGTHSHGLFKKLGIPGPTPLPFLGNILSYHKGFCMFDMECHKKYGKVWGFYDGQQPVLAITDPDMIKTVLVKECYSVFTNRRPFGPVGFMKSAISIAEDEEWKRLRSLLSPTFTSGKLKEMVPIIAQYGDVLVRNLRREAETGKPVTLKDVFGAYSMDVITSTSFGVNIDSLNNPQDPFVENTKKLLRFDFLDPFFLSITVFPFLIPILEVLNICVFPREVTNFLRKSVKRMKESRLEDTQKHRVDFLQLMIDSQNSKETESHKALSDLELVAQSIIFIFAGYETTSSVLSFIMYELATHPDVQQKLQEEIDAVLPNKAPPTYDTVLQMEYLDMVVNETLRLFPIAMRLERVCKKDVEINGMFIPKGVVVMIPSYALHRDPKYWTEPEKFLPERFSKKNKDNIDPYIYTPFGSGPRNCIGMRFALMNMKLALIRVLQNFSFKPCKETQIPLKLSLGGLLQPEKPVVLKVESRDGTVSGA
Sequence of Ubiquitin carboxyl-terminal hydrolase 1 (Homo sapiens) (O94782 whole entry, looked up): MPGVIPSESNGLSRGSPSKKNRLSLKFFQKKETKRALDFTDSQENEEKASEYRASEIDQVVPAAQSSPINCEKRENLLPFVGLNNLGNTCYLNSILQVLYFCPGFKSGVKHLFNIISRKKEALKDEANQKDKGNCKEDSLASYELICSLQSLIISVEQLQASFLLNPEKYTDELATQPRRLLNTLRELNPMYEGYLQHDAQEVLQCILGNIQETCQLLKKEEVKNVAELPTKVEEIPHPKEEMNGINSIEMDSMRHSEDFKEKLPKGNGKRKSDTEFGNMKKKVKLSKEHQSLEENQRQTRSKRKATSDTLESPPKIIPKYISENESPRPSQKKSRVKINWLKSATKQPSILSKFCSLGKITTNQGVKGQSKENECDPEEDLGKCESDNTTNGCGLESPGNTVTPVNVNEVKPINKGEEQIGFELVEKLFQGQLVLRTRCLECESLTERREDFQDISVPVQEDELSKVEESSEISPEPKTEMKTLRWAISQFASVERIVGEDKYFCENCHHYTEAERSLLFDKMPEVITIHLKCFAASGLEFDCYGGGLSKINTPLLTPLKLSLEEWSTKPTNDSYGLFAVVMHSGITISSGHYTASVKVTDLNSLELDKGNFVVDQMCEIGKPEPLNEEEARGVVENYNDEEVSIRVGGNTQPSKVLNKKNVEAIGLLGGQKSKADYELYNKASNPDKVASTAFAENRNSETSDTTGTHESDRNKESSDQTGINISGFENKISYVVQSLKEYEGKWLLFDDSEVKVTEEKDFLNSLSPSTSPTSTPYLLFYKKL

`Cn1cc(-c2nc3cnc(N4CCNCC4)nc3n(CCC#N)c2=O)c2ccccc21`: the Potency is > 11.4 µM (inactive) in test [1], > 9.22 µM (inactive) in [4], > 46 µM (inactive) in test [5] and 3.16 µM (active) in [8]. For the same compound, the values for the activity change, negative = inhibition in [2], in test [3] and in test [9] were 14.5% (inactive), 1.75% (inactive) and 1.65% (inactive), respectively. Moreover, in test [6], the call was inactive. Moreover, the Potency result in test [7], in test [10], in test [11], in test [12] and in [13] was “inactive” in each case. For the same compound, the max response was -3.78% in [9] (setting [18]) and -5% in test [9] (setting [19]).

As to `Clc1ccccc1-c1nccc(NCc2cccs2)n1`, the figures for the activity change, negative = inhibition in test [2], in [3] and in [9] were 15.2% (inactive), 0.38% (inactive) and 7.3% (inactive), respectively. Further, the activity, negative = inhibition in test [14] was 1.89% (inactive). Further, the results for the Potency in test [4], in test [5] and in [12] were > 46 µM (inactive), > 46 µM (inactive) and 28.2 µM (active), respectively. Also, the compound was called inactive in [6]. Also, the max response in test [9] (setting [18]) is 8.1%; in test [9] (setting [19]), 18.5%. Further, the Potency result in test [10], in test [11] and in test [13] was “inactive” throughout.

For `c1csc(CNc2ccnc(-c3ccoc3)n2)c1`, the Potency is > 11.4 µM (inactive) in test [1], 1 µM (active) in test [15], > 46 µM (inactive) in test [4] and > 46 µM (inactive) in test [5]. The activity change, negative = inhibition is 8.64% (inactive) in test [2], -0.203% (inactive) in test [3] and 5% (inactive) in [9]. For the same compound, the activity, negative = inhibition in [14] was 10.3% (inactive). In addition, the call in test [6] was inactive. Besides, the Potency entry in [16], in [10], in [11] and in test [13] was “inactive” each time. Besides, the max response in [9] (setting [18]) amounted to 21.1%; in test [9] (setting [19]), 20.9%.

Take `COCCNc1cc(-c2ccccc2C)ncn1`: the Potency was > 11.4 µM (inactive) in test [1]; 15.8 µM (active) in test [15]; > 46 µM (inactive) in test [4]; > 46 µM (inactive) in test [5]; 12.6 µM (active) in test [10]. Also, the figures for the activity change, negative = inhibition in test [2], in test [3] and in [9] were 5.04% (inactive), 5.56% (inactive) and 6.88% (inactive), respectively. In addition, the activity, negative = inhibition in test [14] is 13.1% (inactive). In test [6], the compound was classed as inactive. Also, the values for the max response in [9] (setting [18]) and in test [9] (setting [19]) were 3.79% and 8.94%, respectively. In addition, the Potency result in [13] is “inactive”.

Take `Cc1cnc(CNc2ncncc2-c2cccc(C#N)c2)cn1`: the Potency was > 11.4 µM (inactive) in test [1]; 12.6 µM (active) in test [15]; > 46 µM (inactive) in test [4]; > 46 µM (inactive) in [5]; 2 µM (active) in test [17]; 28.2 µM (active) in test [10]. For the same compound, the activity change, negative = inhibition in test [2] was 15% (inactive); in test [3], 1.24% (inactive); in test [9], 8.03% (inactive). Besides, the activity, negative = inhibition in [14] is 9.2% (inactive). In addition, the outcome in test [6] was inactive. The Potency result in test [7], in test [16], in [12] and in test [13] was “inactive” throughout. Further, the figures for the max response in test [9] (setting [18]) and in [9] (setting [19]) were 20.9% and 25.3%, respectively.

With `O=c1c(-c2ccc(F)cc2)nc2cnc(Oc3ccccc3)nc2n1C1CC1`, the figures for the activity change, negative = inhibition in test [2], in test [3] and in test [9] were 2.54% (inactive), 5.2% (inactive) and 0.468% (inactive), respectively. Further, the activity, negative = inhibition in test [14] was -10.8% (inactive). The Potency in [4] is > 9.22 µM (inactive); in test [5], > 46 µM (inactive). In addition, the compound was classed as inactive in [6]. Moreover, the Potency entry in test [7], in test [10], in test [11], in test [12] and in test [13] was “inactive” each time. Besides, the max response in test [9] (setting [18]) is 0.149%; in test [9] (setting [19]) it was -1.57%.

In the case of `COc1ccc(-n2c(=O)cnc3cnc(N4CCOCC4)nc32)cc1`, the Potency is > 11.4 µM (inactive) in test [1], > 9.22 µM (inactive) in test [4], > 46 µM (inactive) in test [5] and 28.2 µM (active) in test [10]. Further, the results for the activity change, negative = inhibition in [3] and in [9] were 1.82% (inactive) and 6.91% (inactive), respectively. Moreover, the activity, negative = inhibition in test [14] was -10.3% (inactive). Also, the outcome in [6] was inactive. Further, the max response in [9] (setting [18]) came to 0.0679%; in [9] (setting [19]), 8.45%. The Potency result in test [12] and in test [13] was “inactive” in each case.
